HCMV inh: blocks human cytomegalovirus replication; HFF cells, HCMV-luciferase reporter, 72 h; stronger effect = lower value; AID 1259415; activity change, negative = inhibition, % at 57.5 µM; 410,000 tested, 4.5% active; in the data active means activity change below about -60%; inconclusive means no clear call, values can overlap the other calls; inactive means above about -39%; further: on the % scale 0 is the no-effect control and ±100 the full control effect
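After 16 h attachment at 37C, HFF cells received test compound and HCMV-luciferase (1 PFU/cell); reporter luminescence read 72 h later, data normalized against buffer-only and known inhibitor Salinomycin.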
HCV inh: blocks hepatitis C virus; Potency, µM (titrated, usually from 41.8 µM), inactives show at the top dose activity change, negative = inhibition, usual class: inhibitors; AID 651820; 340,000 tested, 3.4% active; Huh7.5.1 HCVcc-Cre infection, luciferase reporter, 44 h; active means well fitted inhibition curve with a large enough effect; inconclusive means small, poorly fitted or top-dose-only effect, or another doubt; inactive means no such curve, though single readings can be large or run the other way; further: potency means the concentration at half of the fitted maximal effect; on the % scale 0 is the no-effect control and ±100 the full control effect
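Cells seeded at 1,000/well and cultured 4 h, then compounds added followed by HCVcc-Cre virus (~0.5 moi). After 44 h further culture, luciferase substrate was added, plates held 15 min at room temperature, and luminescence read for 15 sec.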
FMDV antiviral: foot and mouth disease virus antiviral activity. Potency, µM (series often up to 57.9 µM), inactives show top-dose activity change, negative = inhibition, hits mostly inhibitors. FMDV antiviral cell-based qHTS. 410,000 tested, 1.2% active; calls by dose curve; tested in HEK293T cells; further: read-out not given here; potency means the concentration at half of the fitted maximal effect; on the % scale 0 is the no-effect control and ±100 the full control effect; nearly all actives have a fitted effect of over 45% in size
SARS PLpro yeast: blocks SARS-CoV papain-like protease in a yeast assay | S. cerevisiae expressing SARS-CoV PLpro, growth rescue | Potency, µM (series often up to 32.9 µM), inactives show top-dose activity, positive = growth rescue, hits mostly activators | 330,000 tested, 0.19% active | AID 485353; calls by dose curve; further: potency means the concentration at half of the fitted maximal effect; 0% is about no effect; nearly all actives have a fitted effect of over 55% in size
MARV entry inh: blocks Marburg virus binding to or entry into cells. 300,000 tested, 1.8% active. Marburg virus pseudotyped entry inhibition, cell reporter. Potency, µM (titrated, usually from 37.8 µM), without a hit: top-dose activity change, negative = inhibition, hits mostly inhibitors; calls by dose curve; tested in HEK293 cells; further: potency means the concentration at half of the fitted maximal effect; on the % scale 0 is the no-effect control and ±100 the full control effect
Lassa entry inh: Lassa virus entry inhibition | Lassa virus pseudotype entry inhibition, cell reporter | Potency, µM (doses to about 37.9 µM), inactives show at the highest dose activity change, negative = inhibition, most hits filed as inhibitors | 300,000 tested, 1.2% active | AID 540256; calls by dose curve; tested in HEK293 cells; further: potency means the concentration at half of the fitted maximal effect; on the % scale 0 is the no-effect control and ±100 the full control effect; nearly all actives have a fitted effect of over 50% in size
The depositor's hits bear a star; [ ] = another dose, or the depositor's remark. Most compounds without a hit are left out; they make up all but 8% or so of the library.

What do the screens show for `CCOC(=O)N1CCC(NC(=O)c2cc(C(=O)Nc3ccc(OCC)cc3)ccc2CO)CC1`?
HCMV inh: -67*; HCV inh: -22%; FMDV antiviral: inconclusive; SARS PLpro yeast: -2%; MARV entry inh: -3%; Lassa entry inh: -3%

How did COCCOc1cc(-n2cccc2)c(Cl)cc1Cl do in these assays?
HCMV inh: 4; HCV inh: inconclusive; FMDV antiviral: -19%; SARS PLpro yeast: 0%; MARV entry inh: inconclusive; Lassa entry inh: 19%[46.1 µM]

How did CCN1CCN(c2c(Cl)cccc2NC(=O)c2ccc([N+](=O)[O-])o2)CC1 do in these assays?
HCMV inh: -97*

How did CCOc1ccc(N2CC(C(=O)Nc3cccc(S(=O)(=O)N4CCOCC4)c3)CC2=O)cc1 (stereo not given) do in these assays?
HCMV inh: -19; FMDV antiviral: -6%

Results for CCCCn1c(CCC)nc([N+](=O)[O-])c1Sc1ccc(Cl)cn1 ?
HCMV inh: -77*; HCV inh: -28%; FMDV antiviral: inconclusive; SARS PLpro yeast: 9%; MARV entry inh: inconclusive; Lassa entry inh: inconclusive

What do the screens show for `COc1ccc(-n2c(Cc3cccn3C)nnc2SCC(=O)N2CCCc3ccccc32)cc1`?
HCMV inh: 13; FMDV antiviral: 21%; SARS PLpro yeast: -17%; MARV entry inh: -4%; Lassa entry inh: 22%[14.3 µM]

Results for CCC(OC(=O)C(NC(=O)c1ccccc1)c1ccccc1)C(=O)Nc1cc(C)on1 (stereo not given) ?
HCMV inh: -23; HCV inh: 21%; SARS PLpro yeast: 22µM*; MARV entry inh: -1%; Lassa entry inh: -6%

Results for COc1cc(/C=N/Nc2nc(Nc3ccccc3)nc(N3CCCCC3)n2)ccc1OCC(=O)O ?
HCMV inh: -36; HCV inh: 20%; FMDV antiviral: 21%; SARS PLpro yeast: -1%; MARV entry inh: 14%[46.1 µM]; Lassa entry inh: -1%[46.1 µM]

What do the screens show for `Cc1sc2nc(C(C)C)nc(SCC(=O)N3c4ccccc4CC3C)c2c1C` (stereo not given)?
HCMV inh: -20; HCV inh: inconclusive; FMDV antiviral: 0%; SARS PLpro yeast: 3%; MARV entry inh: inconclusive; Lassa entry inh: inconclusive

Results for c1cc(-c2cnc3cccnn23)c2cccnc2c1 ?
HCMV inh: -69*; FMDV antiviral: -16%

How did COc1ccccc1-c1nn2c(=O)cc(CN3CCN(C(=O)Nc4ccc(C)cc4Cl)CC3)nc2s1 do in these assays?
HCMV inh: 5; FMDV antiviral: inconclusive; Lassa entry inh: 9%[46.1 µM]

What do the screens show for `CCNC(=O)[C@@H]1[C@@H](CO)[C@@H]2Cn3c(cccc3=O)[C@H]1N2C(=O)Nc1cc(F)ccc1F`?
HCMV inh: 13

How did Cc1ccc(NC(=O)C2C3CCCCC32)cc1[N+](=O)[O-] (stereo not given) do in these assays?
HCMV inh: -19; HCV inh: -9%; FMDV antiviral: 49%; SARS PLpro yeast: -6%

Results for C=CCn1c(SCc2ccc(C#N)cc2)nnc1-c1cccc(OC)c1 ?
HCMV inh: -64*; HCV inh: -2%; FMDV antiviral: 0%; SARS PLpro yeast: 13%; MARV entry inh: -20%[46.1 µM]; Lassa entry inh: -2%

How did O=C(CSCc1ccc(Cl)cc1)Nc1ccc(-c2nnc(-c3ccccc3)o2)cc1 do in these assays?
HCMV inh: 40; HCV inh: 7.1µM*; FMDV antiviral: -19%; SARS PLpro yeast: 0%; MARV entry inh: -3%; Lassa entry inh: 18%

How did COc1cccc(CNc2nc3cc(-c4cnn(Cc5ccccc5)c4)sc3c(=O)n2C)c1 do in these assays?
HCMV inh: -82*; FMDV antiviral: 14µM*

How did S=C(c1ccc(Cl)cc1)N1CCOCC1 do in these assays?
HCMV inh: -25; HCV inh: 7%; FMDV antiviral: 1%; SARS PLpro yeast: 1%; MARV entry inh: 2%; Lassa entry inh: -1%

How did O=S(=O)(c1ccc(S(=O)(=O)N(Cc2ccc(F)cc2)C2CCCC2)cc1)N1CCCC1 do in these assays?
HCMV inh: -38; HCV inh: 17%; FMDV antiviral: -30%; SARS PLpro yeast: 2%; MARV entry inh: 10µM*; Lassa entry inh: -17%

Results for COc1ccc(CNC(=O)C2CCCN2c2nc(C)c3ccccc3n2)cc1 (stereo not given) ?
FMDV antiviral: -2%

What do the screens show for `O=[N+]([O-])c1ccc(C[n+]2cccc3c4ccccc4ccc32)cc1`?
HCMV inh: -81*; HCV inh: -29%; FMDV antiviral: -29%; SARS PLpro yeast: -2%

What do the screens show for `CCN(C(=O)c1cc(S(=O)(=O)N2CCOCC2)cn1C)c1ccc(OC)cc1`?
HCMV inh: -67*; FMDV antiviral: -17%; Lassa entry inh: 22%[46.1 µM]

How did C=CCOc1ccc(C[C@H](N)C(=O)NC[C@H]2O[C@@H](n3cnc4c(N)ncnc43)[C@H](O)[C@@H]2O)cc1 do in these assays?
HCV inh: 0%; FMDV antiviral: -15%; SARS PLpro yeast: -3%

What do the screens show for `O=C(NCCOc1ccc(F)cc1)c1ccccc1SCc1ccccc1`?
HCMV inh: -62*; HCV inh: inconclusive; FMDV antiviral: -20%; SARS PLpro yeast: -43%; MARV entry inh: 11µM*; Lassa entry inh: inconclusive

What do the screens show for `COc1cccc(Nc2cc3c(cn2)cc(-c2cccc(C(F)(F)F)c2)n3C)c1`?
HCMV inh: -80*

Results for COc1ccc(S(=O)(=O)n2nc(-c3ccco3)nc2NCc2ccc(C(C)C)cc2)cc1 ?
HCMV inh: 57; FMDV antiviral: 18%; MARV entry inh: 5%[46.1 µM]; Lassa entry inh: 18%[46.1 µM]

What do the screens show for `CCC(CC)C(=O)Nc1cccc(C(=O)Nc2ccc(S(N)(=O)=O)cc2)c1`?
HCMV inh: -29; HCV inh: -24%; FMDV antiviral: -10%; SARS PLpro yeast: 3%; MARV entry inh: 6%[46.1 µM]; Lassa entry inh: -25%[46.1 µM]

What do the screens show for `CCC(Oc1ccc2c(=O)c(-c3ccccc3OC)coc2c1)C(=O)OCc1ccccc1` (stereo not given)?
HCMV inh: 60; HCV inh: inconclusive; FMDV antiviral: 20µM*; SARS PLpro yeast: -13%; MARV entry inh: inconclusive; Lassa entry inh: -5%

How did CC(/C=N/NC(=O)c1cc(-c2ccc(C)s2)[nH]n1)=C\c1ccccc1 do in these assays?
HCMV inh: 5; HCV inh: 5.6µM*; FMDV antiviral: -1%; SARS PLpro yeast: -9%; MARV entry inh: inconclusive; Lassa entry inh: inconclusive

Results for C/C(=N\NC(=S)NCc1ccccc1)c1cccc(Br)c1 ?
HCMV inh: 78; HCV inh: inconclusive; FMDV antiviral: 52%; SARS PLpro yeast: -2%; MARV entry inh: -19%[46.1 µM]; Lassa entry inh: inconclusive

Screens: PubChem BioAssay, National Center for Advancing Translational Sciences (NCATS)
